# Reference: PubChem BioAssay AID1910 (Broad Institute, 2009)
# Hit rate of the full screen: of about 300,000 compounds, about 950 (0.32%) were called active. This is one part of a sample in which actives are shown more often than they occur.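 The calls were made as follows: active = mean activation of at least 10% of the iron chelator positive control signal, with at least half of replicates also reaching 10%; inconclusive = mean and replicate majority disagree about reaching 10%; inactive = mean and most replicates under 10%.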
# Test: hypoxia response element reporter activation – cell-based, U2OS HRE-luciferase, luminescence, primary screen (AID 1910)
# Settings: stronger effect = higher value, screened at 7.5 µM (by protocol), normalized: DMSO 0%, desferrioxamine 100%
row,Compound,activation
1,CCN1/C(=C\c2ccc3ccccc3[n+]2CC)Sc2cc(C)ccc21,16.3% (active)
2,Cc1cc(=O)[nH]c(SCC(=O)Nc2ccc(Br)cc2)n1,0.205% (inactive)
3,COc1ccccc1C(=O)Nc1ccc(NC(=O)c2ccco2)c(C)c1,0.062% (inactive)
4,CC1(C)CC(=O)C(C=NCCN2CCN(C(=S)Nc3cccc(Cl)c3)CC2)=C(O)C1,233% (active)
5,COc1ccccc1NC(=O)Nc1nc(CC(=O)Nc2ccccc2F)cs1,-0.165% (inactive)
6,CN(C)CCCNC(=S)N1CCC(c2nc3ccccc3[nH]2)CC1,0.0482% (inactive)
7,CCc1cccc(C)c1NC(=O)COC(=O)CC1CCCC1,-0.451% (inactive)
8,CCOc1ccc(CCNC(=O)COC(=O)C2CCN(c3ccc(C(F)(F)F)cn3)CC2)cc1OCC,0.095% (inactive)
9,CCCCn1c(N)c(N(CCOC)C(=O)COc2c(C)cccc2C)c(=O)[nH]c1=O,-0.338% (inactive)
10,Oc1ccc2ccccc2c1N=Nc1nccs1,68.6% (active)
11,N#CCN(C(=O)COC(=O)C1CC2CCCC(C1)C2=O)c1ccccc1 (stereo unspecified),-0.0724% (inactive)
12,Cc1cccc(OCCC(=O)Nc2cc(S(=O)(=O)N3CCCCC3)ccc2N2CCOCC2)c1,-0.617% (inactive)
13,O=C(Nc1ccc(F)c([N+](=O)[O-])c1)C1CCCO1 (stereo unspecified),-0.403% (inactive)
14,Oc1ccc(Br)cc1/C=N/Nc1ccccn1,90.5% (active)
15,COc1cccc(/C=N/Nc2cc(C)nc(-c3ccccc3O)n2)c1O,0.0705% (inactive)
16,O=C(CSCc1ccc(Br)cc1)Nc1ccc(S(=O)(=O)N2CCCCCC2)cc1,-0.637% (inactive)
17,CCOc1ccccc1NS(=O)(=O)c1cc2c3c(c1)C(C)C(=O)N3CCC2 (stereo unspecified),-0.238% (inactive)
18,O=C(CNC(=O)C12CC3CC(CC(C3)C1)C2)OCC(=O)N1CCCCC1,-0.325% (inactive)
19,CCOc1ccc(C(C)=O)cc1COC(=O)CNC(=O)c1cccs1,0.00171% (inactive)
20,CCCNC(=S)N1CCCC(c2nc3ccccc3[nH]2)C1 (stereo unspecified),99.5% (active)
21,Cc1cccc(C(=O)OC(C)CN2CCN(C)CC2)c1 (stereo unspecified),3.11% (inactive)
22,C/C(=N\NC(=O)c1ccccc1F)c1ccccn1,1.74% (inactive)

row,Compound,activation
1,CC(=O)N1CCN(CCN=CC2=C(O)CC(C)(C)CC2=O)CC1,-0.482% (inactive)
2,CCOc1ccc(NC(=O)c2ccc(NC(=O)CN3C(=O)C(=O)N(CC(C)C)C3=O)cc2)cc1,-0.207% (inactive)
3,COc1ccccc1-c1cc(C(=O)NCCCn2ccnc2)no1,0.0935% (inactive)
4,CCN(CC)c1ccc(/C=N/Nc2nc(C)cc(C)n2)c(O)c1,1.77% (inactive)
5,Cc1c(C(=O)Nc2ccccn2)oc2ccc(Br)cc12,2.61% (inactive)
6,O=C(Nc1cccc(F)c1)c1coc(=O)c(Br)c1,0.54% (inactive)
7,Cc1cccc(N=C2SC(C)CN2C(=O)CN2C(=O)NC3(CCCC3)C2=O)c1 (stereo unspecified),0.348% (inactive)
8,O=C(Nc1ccc(S(=O)(=O)Nc2ncccn2)cc1)c1cncc(Br)c1,-1.84% (inactive)
9,Nn1c(SCC(=O)NC2CCCC2)nnc1-c1ccccc1F,-0.0397% (inactive)
10,CCN(CC)c1ccc(/C=N/NC(=O)c2cnccn2)c(O)c1,95.3% (active)
11,CCCCn1c(N)c(N(CC(C)C)C(=O)C2CSC3(C)CCC(=O)N23)c(=O)[nH]c1=O (stereo unspecified),0.199% (inactive)
12,COc1ccc(Cl)cc1NC(=O)CN(C)C(=O)c1cc(-c2cccs2)nn1-c1ccccc1,1.06% (inactive)
13,CC(C)C(O)C1CCN(Cc2nc(Cc3ccccc3Cl)no2)CC1 (stereo unspecified),0.0858% (inactive)
14,C=CCNC(=O)/C=C/c1ccc(C(C)C)cc1,2.38% (inactive)
15,Cc1ccc(C(=O)O)cc1NC(=O)c1ccc(Cn2nc(C)c(Cl)c2C)o1,-0.0752% (inactive)
16,CC(=O)c1nn(-c2ccc(C)cc2)cc1C(=O)c1cccc(Br)c1,-0.49% (inactive)
17,O=C(COc1coc(CN2CCN(c3ccccc3)CC2)cc1=O)N1CCc2ccccc21,0.142% (inactive)
18,CC1CC(C)CN(CCCNC(=O)Cn2ncc3c([nH]c4ccccc43)c2=O)C1 (stereo unspecified),-0.555% (inactive)
19,Cc1ccc(S(=O)(=O)N2CCN(C(=O)c3ccccc3-c3nc4ccccc4s3)CC2)c(C)c1,-37.1% (inactive)
20,COc1cc(OC)nc(S(C)(=O)=O)n1,0.158% (inactive)
21,Cc1ccc(NC(=O)COC(=O)CNC(=O)c2ccc(Cl)cc2Cl)cc1S(=O)(=O)N1CCOCC1,-0.357% (inactive)
22,CCNC(=S)N1CCN(CCN=CC2=C(O)CC(C)(C)CC2=O)CC1,-0.656% (inactive)

row,Compound,activation
1,O=C(COc1coc(CN2CCN(c3ccccc3F)CC2)cc1=O)N1CCc2ccccc21,0.2% (inactive)
2,CC(C)NC(=O)NC(=O)CSc1nnc(-c2ccccc2F)n1N,88% (active)
3,Nc1nonc1-n1nnc(C(=O)N/N=C/c2cc(Br)ccc2O)c1CSC1=NCCS1,20.7% (active)
4,CS(=O)(=O)n1nc(-c2ccccc2)nc1NCc1ccco1,16.1% (active)
5,COc1cccc(/C=N/NC(=O)c2[nH]nc3c2CCc2ccccc2-3)c1O,46.5% (active)
6,Cc1ccc(OCCCCc2c(C)n[nH]c2C)cc1,0.618% (inactive)
7,Oc1ccc(/C=N/Nc2nc(-c3ccccc3F)nc3ccccc23)c(O)c1,0.0261% (inactive)
8,Cc1ccc2nc(SCC(=O)N3CCN(c4ccccc4)CC3)nc(=O)n2c1,-0.536% (inactive)
9,C/C(=N\NC(=O)Cc1ccccc1[N+](=O)[O-])c1cccnc1,0.0865% (inactive)
10,CCOc1nc(NCCN2CCOCC2)nc(Nc2ccc(C)cc2)n1,296% (active)
11,Cc1ccc(NC(=O)NC(=O)CSc2nnc(-c3ccc(OC(F)F)cc3)n2N)c(C)c1,2.08% (inactive)
12,COc1cc(N)c(Cl)cc1C(=O)OCC(=O)c1ccc2c(c1)NC(=O)CO2,0.0757% (inactive)
13,COc1ccc(-n2c(C)csc2=S)cc1,14.5% (active)
14,CC1CCc2[nH]c3ccc(C(=O)N(C)CC(=O)Nc4cccc(F)c4)cc3c2C1 (stereo unspecified),0.749% (inactive)
15,O=C(NCCCN1CCCC1=O)c1cccc(S(=O)(=O)NCc2ccccc2)c1,-0.752% (inactive)
16,O=C(NCCCN1CCOCC1)c1cc(-c2cccc(O)c2)on1,-0.131% (inactive)
17,Cc1ccccc1OCC(=O)Nc1ccc2c(c1)ncn2C,1.83% (inactive)
18,CC(=O)Nc1ccc(Nc2c3ccccc3nc3ccccc23)cc1,7.58% (inactive)
19,COc1cc(OC)c(OC)cc1CN1CCN(C(=O)c2cccc3ccccc23)CC1,-7.26% (inactive)
20,CC(NC(=O)c1cc(-c2ccccc2)on1)c1ccccc1 (stereo unspecified),0.0998% (inactive)
21,COc1cc([N+](=O)[O-])cc([N+](=O)[O-])c1NC(=O)N1CCOCC1,-0.133% (inactive)
22,O=C(Nc1ncccc1O)c1ccc(S(=O)(=O)N2CCCCCC2)cc1,3.25% (inactive)
